Results from PubChem BioAssay AID624296 (National Center for Advancing Translational Sciences (NCATS), 2012).
The campaign covered roughly 350,000 compounds. About 9,900 (2.8%) were called active. Roughly 15% stayed inconclusive and do not appear here. Many of the other results were omitted from the sample, so actives are more common in it than they were. Unmarked numbers belong to inactive results. The call rests on the fitted dose curve; in most records, active means well fitted activation curve with a large enough effect; inconclusive means small, poorly fitted or top-dose-only effect; inactive means no such curve, though single readings can be large or run the other way.

Assay: A quantitative high throughput screen for small molecules that induce DNA re-replication in MCF 10a normal breast cells. Further: nearly all actives have a fitted effect of over 50% in size. On activity, positive = re-replication: % of control where 0% means no effect.
Settings: MCF 10A DNA re-replication, Hoechst nuclear intensity, 48 h; series mostly up to 46.1 µM; activity, positive = re-replication: at the top concentration
Potency means the concentration at half of the fitted maximal effect.

| Compound | activity, positive = re-replication | Potency |
| --- | --- | --- |
| CC(NC(=O)c1ccccc1)C(=O)Nc1ccccc1 (configuration not stated) | -2.99% | – |
| CCOC(=O)c1sc(NC(=O)COc2ncnc3ccccc23)c(C(=O)OCC)c1C | 25.7% | – |
| CCc1nnc(NC(=O)CCCSc2nc3ccccc3[nH]2)s1 | 0.183% | – |
| NC(=O)C(=O)N/N=C/c1ccc([N+](=O)[O-])o1 | – | 26.6 µM (active) |
| C#CCOCCOCCOCCNc1nc(N2CCN(C(=O)[C@H](CO)n3cc([C@@H](N)C(C)C)nn3)CC2)nc(N2CCN(C(=O)[C@H](CCC(=O)O)n3cc([C@@H](N)[C@H](C)CC)nn3)CC2)n1 | 5.49% | – |
| Cc1nc(N)sc1-c1ccccc1 | -9.51% | – |
| c1ccc2cc3c(NCCN4CCOCC4)ccnc3cc2c1 | – | 4.61 µM (active) |
| CCOc1ccc(Br)cc1S(=O)(=O)Nc1ccc(S(=O)(=O)Nc2cc(C)on2)cc1 | -35.5% | – |
| O=C(NCc1ccccc1)C1=C[C@H](C2CC2)C[C@H](OCc2ccc(CO)cc2)O1 | 2.7% | – |
| COc1ccc(C(=O)Nc2ccc(N3CCC(C)CC3)cc2)cc1Br | -4.31% | – |
| CC1(C)CC(=O)C=C(c2ccc(Cl)c(C(F)(F)F)c2)C1 | 84.6% | – |
| CN(C)C(=O)CCc1ccc2c3c([nH]c2c1)[C@]1(C)[C@@H](C(=O)N2CCOCC2)C[C@H](CC(=O)NCCc2ccccn2)C(=O)N1CC3 | -1.4% | – |
| CCOC(=O)C1=C(C)Nc2sc(C(=O)c3ccc(Br)cc3)c(N)c2C1c1ccc(C(=O)OC)cc1 (configuration not stated) | – | 2.91 µM (active) |
| COc1ccc(S(=O)(=O)N2CCC(C(=O)NCc3ccco3)CC2)cc1C | -0.313% | – |
| CCOc1ccc(CCNC(=O)COC(=O)C2CCN(S(=O)(=O)c3ccccc3)CC2)cc1OCC | -3.91% | – |
| Cc1cnc(NC(=O)c2ccc(Cl)nc2)s1 | 0.739% | – |
| Cc1nnc(NC(=O)Nc2ccc(Cl)c(Cl)c2)s1 | 0.674% | – |
| CCCN(CCC)S(=O)(=O)c1cc2c(cc1Br)CCN2C(=O)CC | – | 18.4 µM (active) |
| CN(C)S(=O)(=O)c1ccc(C(=O)NCC2(N3CCOCC3)CCCCC2)cc1 | 19.4% | – |
| Cc1cccc(NC(=O)c2cccc(C(F)(F)F)c2)c1 | 0.159% | – |
| CCOc1ccccc1-c1cc(C(=O)N2CCOCC2)c2ccccc2n1 | -1.36% | – |
| CC(=O)NC1=NN(C(C)=O)C(C)(CCS(=O)(=O)c2ccc(Cl)c(Cl)c2)S1 (configuration not stated) | -0.888% | – |
| CCC1=NN2C(=N)/C(=C/c3cc(C)n(-c4ccccc4)c3C)C(=O)N=C2S1 | 11.7% | – |
| O=C(C/C(=N\NC(=O)c1ccccc1Br)C(F)(F)F)c1cccs1 | – | 11.6 µM (active) |

| Compound | activity, positive = re-replication | Potency |
| --- | --- | --- |
| O=C(OCC(=O)N1CCCCCC1)c1ccc(Cl)nc1 | 0.256% | – |
| C=CCSC1=C(C#N)C(c2cc(Br)c(O)c(OC)c2)CC(=O)N1 (configuration not stated) | 9.73% | – |
| CCOc1ccc(C(=O)NC2CCN(C(=O)Nc3ccccc3OC)CC2)cc1 | 0.507% | – |
| CC(C)c1cc(N=O)cc(C(C)C)c1O | 7.92% | – |
| CCOc1cccc(-n2nnnc2-c2ccc(OC)cc2)c1 | – | 6.51 µM (active) |
| CC(=O)Nc1ccc(-c2csc(NC=C3C(=O)OC(C)(C)OC3=O)n2)cc1 | -2.67% | – |
| O=C(COC(=O)c1ccc(O)cc1O)NC(=O)c1ccccc1 | 0.164% | – |
| Cc1ccc(NC(=O)C/C(N)=N/O)cc1Cl | 3.94% | – |
| CCCn1nc(NS(=O)(=O)c2ccc(F)cc2)c2cc3ccccc3nc21 | -1.72% | – |
| COc1ccc(Cl)cc1NC(=O)C1CC(=O)N(c2ccc(F)cc2)C1 (configuration not stated) | -12.6% | – |
| COc1ccc(C(=O)Nc2ccccc2C(=O)NCc2ccco2)cc1 | 0.301% | – |
| COc1ccc2[nH]c(=O)c(CNc3ccc(C)c(C)c3)cc2c1 | – | 14.6 µM (active) |
| Cc1ccccc1N1CCN(S(=O)(=O)c2ccc3ccccc3c2)CC1 | 17.8% | – |
| CCOc1ccccc1NC(=O)CCc1ccc(C)o1 | -0.239% | – |
| Cc1cccc(NC(=O)c2ccc([N+](=O)[O-])o2)c1 | – | 2.91 µM (active) |
| Cc1ccn2c(=O)c(NC(=O)c3cccc4ccccc34)c(C)nc2c1 | 3.52% | – |
| O=C(C1Cc2ccccc2CN1C(=O)c1ccco1)N1CCN(c2ccccc2)CC1 (configuration not stated) | 7.91% | – |
| O=C1OCC2=C1C(c1ccc(Cl)cc1)c1cc3c(cc1O2)OCO3 (configuration not stated) | 29.5% | – |
| O=C(Cn1cc(C(F)(F)F)ccc1=O)Nc1ccc2c(c1)OCCO2 | 15% | – |
| COc1ccc(/C=N/Nc2nc3ccccc3c(=O)[nH]2)cc1 | 0.203% | – |
| N#Cc1nc(COc2ccc(-c3ccccc3)cc2)oc1NCc1cccnc1 | – | 7.94 µM (active) |
| CNS(=O)(=O)c1cccc(C(=O)OCCCC(=O)c2ccccc2)c1 | 12.4% | – |
| O=C(O)c1ccc(N/N=C/c2cn(-c3ccccc3)nc2-c2cccs2)cc1 | – | 23.1 µM (active) |
